The supplement of paper PMC10849652
Of roughly 8,800 targets only a part is listed; those with a hit were picked by preference. About 0.5% of all pairs of compound and target were hits. A number with no mark means an inactive call.

What was measured:
Assay in all cases: log2 fold change, soluble protein after heating vs DMSO (PISA); higher = thermal stabilisation; K562 lysate, 10 uM; active = over 0.2 and 3.5 SD of the protein, either way, in both replicates (recomputed)
nilotinib = compound: Cc1cn(-c2cc(NC(=O)c3ccc(C)c(Nc4nccc(-c5cccnc5)n4)c3)cc(C(F)(F)F)c2)cn1 [nilotinib]
In short: (§1)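 To prepare the extract, K562 pellets were dounce-homogenised in PBS pH 7.4 with 1 mM MgCl2, giving crude material at 1 mg/mL protein. This was treated with 10 μM compound for 30 min, then heated in aliquots for 3 min over 48°C-58°C before pooling and addition of NP-40 to 0.5% at 4°C. Centrifugation at 21,000xg for 90 min left soluble protein in the supernatant, which TMTpro 16plex LC-MS/MS quantified with equalised channel sums. Results are log-two fold changes in thermal stability compared with solvent controls, from duplicates.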

[1] = compound: Cc1nc(Nc2n[nH]c3c2CN(C(=O)N[C@H](CN(C)C)c2ccccc2)C3(C)C)c2sccc2n1
In short: as §1

dasatinib = compound: Cc1nc(Nc2ncc(C(=O)Nc3c(C)cccc3Cl)s2)cc(N2CCN(CCO)CC2)n1 [dasatinib]
In short: as §1

[2] = compound: Cc1ncc(-c2ccnc(Nc3ccc(S(C)(=O)=O)cc3)n2)n1C(C)C
In short: as §1

[3] = compound: Cn1cc(-c2ccc3c(c2)CCN3C(=O)Cc2cccc(C(F)(F)F)c2)c2c(N)ncnc21
In short: as §1

quisinostat = compound: Cn1cc(CNCC2CCN(c3ncc(C(=O)NO)cn3)CC2)c2ccccc21 [quisinostat]
In short: as §1

tipifarnib = compound: Cn1cncc1[C@@](N)(c1ccc(Cl)cc1)c1ccc2c(c1)c(-c1cccc(Cl)c1)cc(=O)n2C [tipifarnib]
In short: as §1

[4] = compound: NC(=O)Nc1cc(-c2cccc(F)c2)sc1C(=O)N[C@H]1CCCNC1
In short: as §1

[5] = compound: NC(=O)c1cnc(N[C@@H]2CCCC[C@@H]2N)nc1Nc1cccc(-n2nccn2)c1
In short: as §1

[6] = compound: NC1(c2ccc(-c3nc4ccn5c(=O)[nH]nc5c4cc3-c3ccccc3)cc2)CCC1
In short: as §1

UniProt Q9Y570, sequence (Q9Y570 whole entry, looked up): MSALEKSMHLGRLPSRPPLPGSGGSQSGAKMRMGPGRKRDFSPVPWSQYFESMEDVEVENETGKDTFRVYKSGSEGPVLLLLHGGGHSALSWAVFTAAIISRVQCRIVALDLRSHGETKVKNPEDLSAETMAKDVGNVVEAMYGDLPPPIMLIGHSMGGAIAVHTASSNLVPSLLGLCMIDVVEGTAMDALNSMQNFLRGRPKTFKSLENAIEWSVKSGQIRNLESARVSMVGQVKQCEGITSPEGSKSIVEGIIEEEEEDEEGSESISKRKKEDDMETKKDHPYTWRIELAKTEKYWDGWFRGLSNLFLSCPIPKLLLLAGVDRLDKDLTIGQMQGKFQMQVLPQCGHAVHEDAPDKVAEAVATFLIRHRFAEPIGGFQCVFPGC
UniProt O94880, sequence (O94880 whole entry, looked up): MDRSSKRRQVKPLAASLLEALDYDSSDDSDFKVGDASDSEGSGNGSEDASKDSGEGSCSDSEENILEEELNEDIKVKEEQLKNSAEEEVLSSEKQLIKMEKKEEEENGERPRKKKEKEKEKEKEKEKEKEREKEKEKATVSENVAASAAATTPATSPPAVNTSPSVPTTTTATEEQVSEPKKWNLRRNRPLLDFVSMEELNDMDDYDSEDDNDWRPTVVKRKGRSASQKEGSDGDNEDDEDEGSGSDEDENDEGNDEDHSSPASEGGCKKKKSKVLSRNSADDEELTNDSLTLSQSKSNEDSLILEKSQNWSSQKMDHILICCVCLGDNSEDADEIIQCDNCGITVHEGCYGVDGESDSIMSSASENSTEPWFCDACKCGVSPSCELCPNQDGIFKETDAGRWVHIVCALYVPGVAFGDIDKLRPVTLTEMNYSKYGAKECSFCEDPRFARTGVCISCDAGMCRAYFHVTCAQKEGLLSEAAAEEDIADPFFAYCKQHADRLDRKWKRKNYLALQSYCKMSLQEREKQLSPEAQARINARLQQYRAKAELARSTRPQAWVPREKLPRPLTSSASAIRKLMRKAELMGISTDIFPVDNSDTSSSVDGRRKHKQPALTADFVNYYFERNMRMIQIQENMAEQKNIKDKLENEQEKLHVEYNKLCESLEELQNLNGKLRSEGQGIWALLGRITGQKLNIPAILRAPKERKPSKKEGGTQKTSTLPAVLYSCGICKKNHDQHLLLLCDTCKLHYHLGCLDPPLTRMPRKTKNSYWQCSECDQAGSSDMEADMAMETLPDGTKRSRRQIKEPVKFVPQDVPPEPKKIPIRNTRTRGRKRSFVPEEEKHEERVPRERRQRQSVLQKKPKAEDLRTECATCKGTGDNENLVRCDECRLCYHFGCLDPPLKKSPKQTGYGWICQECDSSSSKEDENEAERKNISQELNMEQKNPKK
UniProt Q8TD55, sequence (Q8TD55 whole entry, looked up): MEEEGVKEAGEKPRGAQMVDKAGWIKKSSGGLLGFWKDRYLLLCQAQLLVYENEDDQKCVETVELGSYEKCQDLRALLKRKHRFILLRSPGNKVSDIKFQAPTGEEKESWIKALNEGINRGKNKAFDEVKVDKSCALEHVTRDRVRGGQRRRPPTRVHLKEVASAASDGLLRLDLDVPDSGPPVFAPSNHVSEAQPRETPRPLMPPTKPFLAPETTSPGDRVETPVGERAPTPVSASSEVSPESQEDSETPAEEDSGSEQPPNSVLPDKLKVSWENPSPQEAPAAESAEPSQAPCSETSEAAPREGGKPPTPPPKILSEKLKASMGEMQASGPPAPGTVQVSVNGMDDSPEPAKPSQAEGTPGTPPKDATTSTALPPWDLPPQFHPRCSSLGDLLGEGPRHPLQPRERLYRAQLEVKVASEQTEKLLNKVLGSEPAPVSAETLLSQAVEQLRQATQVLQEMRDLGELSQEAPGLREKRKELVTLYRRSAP
UniProt Q15173, sequence (Q15173 whole entry, looked up): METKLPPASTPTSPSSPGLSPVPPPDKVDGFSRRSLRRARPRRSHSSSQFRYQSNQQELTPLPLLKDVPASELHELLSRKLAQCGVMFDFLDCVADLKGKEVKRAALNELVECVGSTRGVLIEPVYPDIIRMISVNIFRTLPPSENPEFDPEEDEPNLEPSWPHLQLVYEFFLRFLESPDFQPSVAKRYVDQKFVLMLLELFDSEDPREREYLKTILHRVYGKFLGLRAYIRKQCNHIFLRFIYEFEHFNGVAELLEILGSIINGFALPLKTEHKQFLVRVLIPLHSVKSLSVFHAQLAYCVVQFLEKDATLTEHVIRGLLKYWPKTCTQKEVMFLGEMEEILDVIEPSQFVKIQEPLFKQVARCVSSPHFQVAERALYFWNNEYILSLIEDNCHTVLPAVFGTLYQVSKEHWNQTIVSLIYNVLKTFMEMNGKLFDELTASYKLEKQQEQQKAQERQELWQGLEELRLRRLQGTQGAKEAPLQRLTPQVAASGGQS
UniProt Q16378, sequence (Q16378 whole entry, looked up): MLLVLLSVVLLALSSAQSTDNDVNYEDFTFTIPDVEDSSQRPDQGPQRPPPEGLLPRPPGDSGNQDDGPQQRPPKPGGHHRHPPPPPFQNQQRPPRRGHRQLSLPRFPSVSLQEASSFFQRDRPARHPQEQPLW
UniProt Q9UHX1, sequence (Q9UHX1 whole entry, looked up): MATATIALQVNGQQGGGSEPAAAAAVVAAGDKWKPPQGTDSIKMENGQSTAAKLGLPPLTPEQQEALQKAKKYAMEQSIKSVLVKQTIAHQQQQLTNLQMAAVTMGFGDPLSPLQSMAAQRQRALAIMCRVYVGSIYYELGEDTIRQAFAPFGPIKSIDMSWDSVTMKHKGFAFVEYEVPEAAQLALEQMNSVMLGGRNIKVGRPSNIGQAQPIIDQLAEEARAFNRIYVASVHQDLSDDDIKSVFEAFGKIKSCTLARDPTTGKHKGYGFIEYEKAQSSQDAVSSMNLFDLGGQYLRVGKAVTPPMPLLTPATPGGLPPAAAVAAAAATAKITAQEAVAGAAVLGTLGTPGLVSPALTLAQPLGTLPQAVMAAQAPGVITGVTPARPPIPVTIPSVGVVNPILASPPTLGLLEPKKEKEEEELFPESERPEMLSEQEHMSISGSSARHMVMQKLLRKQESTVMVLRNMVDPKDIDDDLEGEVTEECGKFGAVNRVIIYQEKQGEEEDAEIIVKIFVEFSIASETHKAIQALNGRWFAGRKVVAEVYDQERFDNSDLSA
UniProt O94913, sequence (O94913 whole entry, looked up): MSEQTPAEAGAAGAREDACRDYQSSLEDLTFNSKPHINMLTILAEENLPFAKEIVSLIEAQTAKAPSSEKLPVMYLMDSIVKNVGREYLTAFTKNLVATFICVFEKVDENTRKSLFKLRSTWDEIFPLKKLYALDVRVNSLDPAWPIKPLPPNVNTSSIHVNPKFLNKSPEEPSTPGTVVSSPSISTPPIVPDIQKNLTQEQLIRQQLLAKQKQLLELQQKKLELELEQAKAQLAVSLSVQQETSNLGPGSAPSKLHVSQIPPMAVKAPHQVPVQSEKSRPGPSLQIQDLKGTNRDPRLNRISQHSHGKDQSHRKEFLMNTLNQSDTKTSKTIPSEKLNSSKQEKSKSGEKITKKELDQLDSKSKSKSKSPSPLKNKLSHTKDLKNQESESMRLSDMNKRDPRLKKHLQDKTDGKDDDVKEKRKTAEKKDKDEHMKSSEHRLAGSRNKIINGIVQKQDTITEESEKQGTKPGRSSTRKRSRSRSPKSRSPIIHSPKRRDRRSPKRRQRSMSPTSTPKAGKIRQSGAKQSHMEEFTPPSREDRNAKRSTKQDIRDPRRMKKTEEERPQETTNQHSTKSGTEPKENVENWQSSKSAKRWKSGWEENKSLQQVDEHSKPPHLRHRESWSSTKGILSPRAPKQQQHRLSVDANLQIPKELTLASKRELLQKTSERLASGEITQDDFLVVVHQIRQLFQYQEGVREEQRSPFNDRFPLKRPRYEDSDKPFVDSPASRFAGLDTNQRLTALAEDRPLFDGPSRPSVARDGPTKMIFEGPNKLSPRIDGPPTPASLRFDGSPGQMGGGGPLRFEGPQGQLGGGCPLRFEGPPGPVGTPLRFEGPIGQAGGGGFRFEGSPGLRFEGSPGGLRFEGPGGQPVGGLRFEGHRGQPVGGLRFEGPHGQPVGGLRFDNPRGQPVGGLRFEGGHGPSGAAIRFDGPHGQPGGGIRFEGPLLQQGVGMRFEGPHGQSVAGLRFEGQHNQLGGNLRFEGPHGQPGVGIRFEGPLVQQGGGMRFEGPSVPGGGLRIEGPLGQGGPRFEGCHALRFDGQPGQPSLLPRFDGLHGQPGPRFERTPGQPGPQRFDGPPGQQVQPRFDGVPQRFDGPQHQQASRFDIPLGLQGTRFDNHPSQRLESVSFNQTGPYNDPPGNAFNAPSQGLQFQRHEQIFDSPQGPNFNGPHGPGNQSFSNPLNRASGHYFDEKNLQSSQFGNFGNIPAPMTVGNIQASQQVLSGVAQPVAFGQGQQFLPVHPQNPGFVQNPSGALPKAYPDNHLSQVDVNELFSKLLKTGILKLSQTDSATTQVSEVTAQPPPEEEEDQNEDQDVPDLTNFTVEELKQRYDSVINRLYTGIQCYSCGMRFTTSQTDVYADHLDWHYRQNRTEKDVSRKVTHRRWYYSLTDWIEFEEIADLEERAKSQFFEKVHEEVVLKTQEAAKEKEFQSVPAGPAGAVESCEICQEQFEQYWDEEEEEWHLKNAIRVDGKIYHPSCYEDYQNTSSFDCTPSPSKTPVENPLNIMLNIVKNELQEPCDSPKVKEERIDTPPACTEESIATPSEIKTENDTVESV
UniProt P78356, sequence (P78356 whole entry, looked up): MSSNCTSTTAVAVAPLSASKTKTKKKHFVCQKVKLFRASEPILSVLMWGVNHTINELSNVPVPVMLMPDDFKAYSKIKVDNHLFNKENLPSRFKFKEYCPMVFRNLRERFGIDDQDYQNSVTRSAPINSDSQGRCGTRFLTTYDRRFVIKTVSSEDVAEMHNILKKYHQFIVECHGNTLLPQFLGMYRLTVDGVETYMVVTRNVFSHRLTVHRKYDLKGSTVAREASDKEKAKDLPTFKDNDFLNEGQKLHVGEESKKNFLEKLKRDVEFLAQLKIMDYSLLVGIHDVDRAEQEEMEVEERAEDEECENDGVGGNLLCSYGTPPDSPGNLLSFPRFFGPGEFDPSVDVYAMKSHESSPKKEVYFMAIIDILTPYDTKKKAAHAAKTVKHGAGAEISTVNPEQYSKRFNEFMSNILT

Row | Target | log2 fold change (nilotinib) | log2 fold change [1] | log2 fold change (dasatinib) | log2 fold change [2] | log2 fold change [3] | log2 fold change (quisinostat) | log2 fold change (tipifarnib) | log2 fold change [4] | log2 fold change [5] | log2 fold change [6]
1 | PLK1 (UniProt P53350) | 0.014 | -0.073 | -0.004 | 0.008 | -0.015 | -0.021 | 0.032 | -0.193 | -0.043 | 0.01
2 | PFDN2 (UniProt Q9UHV9) | -0.011 | 0.013 | 0.008 | -0.045 | -0.019 | 0.037 | 0 | -0.018 | -0.028 | 0.053
3 | PRIM1 (UniProt P49642) | 0 | -0.011 | -0.05 | -0.006 | 0.019 | 0.014 | -0.022 | 0.028 | 0.001 | -0.031
4 | PIP4K2B (UniProt P78356) | 0.032 | 0.024 | 0.151 | 0.093 | 0.008 | -0.017 | -0.007 | 0 | 0.002 | -0.034
5 | PIGO (UniProt Q8TEQ8) | -0.019 | 0.055 | -0.032 | -0.19 | 0.079 | -0.119 | 0.013 | 0.301 | 0.059 | 0.041
6 | PFKFB2 (UniProt O60825) | -0.04 | 0.011 | 0.017 | -0.043 | 0.014 | 0.024 | -0.011 | -0.046 | -0.003 | -0.009
7 | PCF11 (UniProt O94913) | -0.003 | -0.001 | -0.042 | 0.023 | -0.017 | -0.004 | -0.029 | 0.019 | -0.013 | -0.012
8 | PLEKHO2 (UniProt Q8TD55) | 0.207 | -0.237 | -0.096 | 0.118 | -0.039 | 0.062 | -0.192 | 0.068 | -0.071 | 0.873 (active)
9 | PRPH isoform 2 (UniProt P41219) | -0.022 | 0.032 | -0.019 | -0.024 | 0.036 | 0.034 | -0.02 | -0.027 | 0.028 | 0.094
10 | PRR4 (UniProt Q16378) | 0.047 | -0.145 | – | -0.027 | – | – | 0.05 | – | 0.032 | 0.012
11 | PPP2R5B (UniProt Q15173) | – | – | 0.018 | – | 0.021 | 0.058 | – | -0.025 | 0.011 | -0.015
12 | PCBP2 (UniProt F8VRH0) | -0.221 | -0.532 | – | -0.063 | – | 0.034 | -0.167 | -0.059 | 0.232 | 0.003
13 | PIK3CD (UniProt O00329) | 0.059 | 0.006 | – | 0.122 | 0.151 | -0.091 | -0.053 | 0.02 | 0.001 | 0.127
14 | PDIA4, A0A499FI48 | – | – | -0.004 | – | 0.044 | -0.02 | – | 0.164 | – | –
15 | PREP (UniProt H0Y5Y0) | – | – | – | – | – | – | – | – | -0.087 | –
16 | POLR2M (UniProt Q6EEV4) | – | – | 0.02 | – | -0.2 | 0.011 | – | 0.032 | -0.015 | 0.076
17 | PRKD3 (UniProt O94806) | 0.054 | -0.086 | – | -0.03 | – | -0.014 | 0.087 | -0.174 | 0.001 | 0.054
18 | PICALM (UniProt H0YCY1) | – | – | – | – | – | – | – | – | – | 0.013
19 | PPP1R12B isoform 6 (UniProt O60237) | – | – | -0.065 | – | 0.134 | -0.531 (active) | – | 0.006 | 0.05 | -0.075
20 | PRKDC (UniProt P78527) | -0.015 | -0.01 | – | 0.188 | 0.038 | -0.093 | -0.011 | 0.004 | 0.123 | -0.073
21 | PHF14 (UniProt O94880) | -0.127 | -0.203 | -0.1 | 0.082 | 0.085 | – | 0.073 | – | -0.077 | –
22 | PUF60 isoform 2 (UniProt Q9UHX1) | -0.011 | -0.027 | – | 0.05 | – | 0.013 | 0.023 | 0.017 | -0.016 | -0.184
23 | PTK2 isoform 2 (UniProt Q05397) | – | – | 0.014 | – | 0.102 | – | – | – | 0.034 | -0.168
24 | PMS1 (UniProt P54277) | -0.022 | 0 | -0.011 | -0.001 | 0.017 | -0.086 | 0.058 | 0.041 | – | -0.029

Row | Target | log2 fold change (nilotinib) | log2 fold change [1] | log2 fold change (dasatinib) | log2 fold change [2] | log2 fold change [3] | log2 fold change (quisinostat) | log2 fold change (tipifarnib) | log2 fold change [4] | log2 fold change [5] | log2 fold change [6]
25 | PPIC (UniProt P45877) | -0.112 | 0.069 | 0.037 | -0.02 | -0.036 | -0.063 | 0.145 | 0.206 | – | -0.045
26 | PPP2R5C isoform 2 (UniProt Q13362) | -0.028 | 0.021 | -0.02 | -0.068 | 0.028 | 0.347 (active) | 0.028 | -0.284 | – | -0.051
27 | PCBP2 (UniProt F8W0G4) | 0.034 | -0.092 | -0.138 | -0.154 | 0 | – | -0.298 | – | – | 0.053
28 | PPP2R3C (UniProt Q969Q6) | -0.139 | 0.057 | -0.061 | -0.13 | -0.009 | – | 0.057 | – | 0.038 | 0.062
29 | PPME1 (UniProt Q9Y570) | – | – | 0.032 | – | -0.08 | – | – | – | 0.048 | 0.027
30 | PYGO2 (UniProt Q9BRQ0) | 0.01 | 0.044 | -0.028 | 0.063 | 0.004 | 0.016 | -0.02 | -0.015 | – | 0.029
31 | PPP1R14C (UniProt Q8TAE6) | 0.075 | -0.003 | 0.105 | -0.043 | -0.173 | – | 0.073 | – | -0.184 | –
32 | PFN1 (UniProt I3L3D5) | -0.009 | -0.088 | – | 0.108 | – | – | 0.006 | – | 0.04 | –
33 | PPM1H (UniProt Q9ULR3) | – | – | 0 | – | 0.001 | -0.036 | – | -0.041 | 0 | -0.07
34 | POLR2F (UniProt U3KPV3) | – | – | -0.024 | – | 0.038 | – | – | – | – | –
35 | PLXND1 (UniProt Q9Y4D7) | -0.006 | 0.043 | -0.045 | 0.092 | 0.013 | -0.093 | 0.014 | -0.047 | – | 0.094
36 | PRIMPOL (UniProt Q96LW4) | 0.112 | -0.089 | 0.034 | -0.15 | -0.037 | -0.039 | 0.17 | 0 | – | -0.126
37 | PIAS2 (UniProt O75928) | -0.019 | -0.005 | -0.097 | 0.068 | -0.026 | 0.061 | -0.086 | 0.004 | – | 0.025
38 | PHGDH, A0A286YFE1 | – | – | 0.086 | – | 0.258 | – | – | – | -0.29 | –
39 | PIM1 isoform 2 (UniProt P11309) | 0.059 | -0.025 | -0.033 | 0.063 | 0.112 | -0.085 | 0.061 | 0.038 | – | -0.146
40 | PNPLA4 (UniProt P41247) | – | – | 0.099 | – | 0.194 | 0.048 | – | 0.037 | – | –
41 | PIK3CG (UniProt P48736) | 0.004 | -0.022 | – | 0.079 | 0.097 | -0.139 | 0.003 | 0.013 | – | -0.017
42 | POM121C (UniProt A8CG34) | – | – | – | – | – | – | – | – | 0.022 | -0.09
43 | PPT2, A0A140T9Y1 | -0.054 | 0.086 | – | 0.089 | – | – | 0.1 | – | – | –
44 | NA (UniProt Q4G0T1) | – | – | 0.054 | – | 0.095 | 0.034 | – | 0.054 | – | 0.062
45 | PHOSPHO2 (UniProt C9JD35) | – | – | – | – | – | 0.073 | – | -0.102 | – | –
46 | PFN3 (UniProt P60673) | -0.104 | 0.001 | – | 0.033 | – | -0.349 | -0.083 | -0.044 | -0.087 | –
47 | PFKFB4 (UniProt Q16877) | – | – | 0.009 | – | -0.045 | 0.059 | – | -0.024 | 0.015 | 0.013
48 | PPP2CA (UniProt E7ESG8) | 0.025 | -0.108 | – | -0.232 | – | – | 0.356 | – | – | –
